Assay results reported in paper PMC7862700, “An all-to-all approach to the identification of sequence-specific readers for epigenetic DNA modifications on cytosine”.

The sequences below were run against T1, ELK1 (Homo sapiens, UniProt P19419 1-428) (assay: DAPPL (digital affinity profiling via proximity ligation, sequencing); 10 mM Tris-HCl pH 7.5, 50 mM NaCl, 1 mM DTT, 4% glycerol, room temperature, 30 min; GST-TFs on glutathione beads, 16-mer random dsDNA library, 0.1% formaldehyde crosslink after washing; high values mean tight binding). Conditions: protein: recombinant; tags: N-terminal GST; dsDNA, one strand shown.
T1 sequence: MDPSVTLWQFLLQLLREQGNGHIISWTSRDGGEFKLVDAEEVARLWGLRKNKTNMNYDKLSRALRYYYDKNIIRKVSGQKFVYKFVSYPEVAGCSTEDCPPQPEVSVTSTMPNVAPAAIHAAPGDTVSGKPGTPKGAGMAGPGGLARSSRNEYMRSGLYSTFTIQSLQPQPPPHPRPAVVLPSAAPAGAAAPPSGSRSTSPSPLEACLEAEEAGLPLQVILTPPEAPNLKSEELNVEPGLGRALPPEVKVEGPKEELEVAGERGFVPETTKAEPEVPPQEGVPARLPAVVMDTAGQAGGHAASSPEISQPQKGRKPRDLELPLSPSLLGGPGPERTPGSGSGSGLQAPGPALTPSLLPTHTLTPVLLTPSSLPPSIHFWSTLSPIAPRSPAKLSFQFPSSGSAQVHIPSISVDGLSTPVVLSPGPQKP
Summary of the method: (§1)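 Binding signal is defined as a hexamer's read frequency for one factor over its frequency for the tag-only sample. To obtain reads, GST-fused human transcription factors were expressed in yeast, captured on glutathione beads, barcoded with DNA and pooled with that sample. Pools met 200 nmole of a 16-mer random double-stranded DNA library in Tris/NaCl/DTT/glycerol buffer for 30 min at room temperature before washing, 0.1% formaldehyde crosslinking, proximity ligation (BsaI/T4 ligase, 1 h, 37 °C), PCR and Illumina NextSeq500 sequencing.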
In the case of TGGTTC, the binding signal is reported as 1.33 fold enrichment (6-mer frequency, TF over GST control).
With GCTGTT the binding signal was 1.07 fold enrichment (6-mer frequency, TF over GST control).
With TTCTTG the binding signal was 1.46 fold enrichment (6-mer frequency, TF over GST control).
In the case of CCAAAC, the binding signal is reported as 1.13 fold enrichment (6-mer frequency, TF over GST control).
With ATTATC the binding signal was 1.35 fold enrichment (6-mer frequency, TF over GST control).
In the case of ATGTCA, the binding signal is reported as 1.1 fold enrichment (6-mer frequency, TF over GST control).
In the case of AATCCG, the binding signal is reported as 1.62 fold enrichment (6-mer frequency, TF over GST control).
In the case of AATGAA, the binding signal is reported as 1.1 fold enrichment (6-mer frequency, TF over GST control).
CTCGAA was tested, and the binding signal was 1.12 fold enrichment (6-mer frequency, TF over GST control).
With TTCGAG the binding signal was 1.23 fold enrichment (6-mer frequency, TF over GST control).
In the case of ATGCAC, the binding signal is reported as 1.33 fold enrichment (6-mer frequency, TF over GST control).
For TTGCGG, the binding signal was 1.14 fold enrichment (6-mer frequency, TF over GST control).
For GTTCAA, the binding signal was 1.18 fold enrichment (6-mer frequency, TF over GST control).
With TGTATT the binding signal was 1.31 fold enrichment (6-mer frequency, TF over GST control).
For CGTATC, the binding signal was 1.3 fold enrichment (6-mer frequency, TF over GST control).
In the case of CGACCG, the binding signal is reported as 1.19 fold enrichment (6-mer frequency, TF over GST control).
ACCATC was tested, and the binding signal was 1.14 fold enrichment (6-mer frequency, TF over GST control).
In the case of AAATAG, the binding signal is reported as 1.1 fold enrichment (6-mer frequency, TF over GST control).
AAGTCA was tested, and the binding signal was 1.24 fold enrichment (6-mer frequency, TF over GST control).
For TAACTT, the binding signal was 1.39 fold enrichment (6-mer frequency, TF over GST control).
TCTGTA was tested, and the binding signal was 1.19 fold enrichment (6-mer frequency, TF over GST control).
With CCCTGC the binding signal was 1.22 fold enrichment (6-mer frequency, TF over GST control).
For CCGTCA, the binding signal was 1.3 fold enrichment (6-mer frequency, TF over GST control).
In the case of GGTTCC, the binding signal is reported as 1.64 fold enrichment (6-mer frequency, TF over GST control).
In the case of TCCAAA, the binding signal is reported as 1.18 fold enrichment (6-mer frequency, TF over GST control).
For TACACA, the binding signal was 1.14 fold enrichment (6-mer frequency, TF over GST control).
With TAAATA the binding signal was 1.18 fold enrichment (6-mer frequency, TF over GST control).
With TATAAC the binding signal was 1.21 fold enrichment (6-mer frequency, TF over GST control).
For TAGGCT, the binding signal was 1.18 fold enrichment (6-mer frequency, TF over GST control).
With TGCCGA the binding signal was 1.25 fold enrichment (6-mer frequency, TF over GST control).

What follows are sequences tested against T2, GABPA (Homo sapiens, UniProt Q06546 1-454) in the same assay as above. Conditions: protein: recombinant; tags: N-terminal GST; dsDNA, one strand shown.
T2 sequence: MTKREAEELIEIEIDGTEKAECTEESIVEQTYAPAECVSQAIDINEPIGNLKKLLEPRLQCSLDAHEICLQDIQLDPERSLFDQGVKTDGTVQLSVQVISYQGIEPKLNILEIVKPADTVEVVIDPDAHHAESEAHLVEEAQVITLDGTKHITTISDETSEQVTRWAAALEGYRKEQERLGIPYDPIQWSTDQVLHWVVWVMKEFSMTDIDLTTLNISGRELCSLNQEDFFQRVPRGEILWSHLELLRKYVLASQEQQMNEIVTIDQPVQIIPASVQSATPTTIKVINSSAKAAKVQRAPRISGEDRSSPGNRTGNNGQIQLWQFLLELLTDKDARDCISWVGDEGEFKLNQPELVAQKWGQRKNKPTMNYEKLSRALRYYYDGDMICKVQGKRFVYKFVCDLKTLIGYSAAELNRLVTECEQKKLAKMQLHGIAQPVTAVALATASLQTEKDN
Summary of the method: as §1
In the case of ATGATC, the binding signal is reported as 1.3 fold enrichment (6-mer frequency, TF over GST control).
With TGTTTG the binding signal was 1.32 fold enrichment (6-mer frequency, TF over GST control).
For CCTCTC, the binding signal was 1.37 fold enrichment (6-mer frequency, TF over GST control).
In the case of GCAAAT, the binding signal is reported as 1.04 fold enrichment (6-mer frequency, TF over GST control).
For TAAGGT, the binding signal was 1.14 fold enrichment (6-mer frequency, TF over GST control).
In the case of CTACAA, the binding signal is reported as 1.2 fold enrichment (6-mer frequency, TF over GST control).
CTTCTA was tested, and the binding signal was 1.44 fold enrichment (6-mer frequency, TF over GST control).
For CTTTAA, the binding signal was 1.28 fold enrichment (6-mer frequency, TF over GST control).
With TACGCC the binding signal was 1.3 fold enrichment (6-mer frequency, TF over GST control).
For AGTAAT, the binding signal was 1.16 fold enrichment (6-mer frequency, TF over GST control).
In the case of TGGTTC, the binding signal is reported as 1.35 fold enrichment (6-mer frequency, TF over GST control).
In the case of GCTGTT, the binding signal is reported as 1.12 fold enrichment (6-mer frequency, TF over GST control).
For TTCTTG, the binding signal was 1.5 fold enrichment (6-mer frequency, TF over GST control).
CCAAAC was tested, and the binding signal was 1.15 fold enrichment (6-mer frequency, TF over GST control).
For ATTATC, the binding signal was 1.34 fold enrichment (6-mer frequency, TF over GST control).
In the case of ATGTCA, the binding signal is reported as 1.14 fold enrichment (6-mer frequency, TF over GST control).
In the case of AATCCG, the binding signal is reported as 1.44 fold enrichment (6-mer frequency, TF over GST control).
For AATGAA, the binding signal was 1.22 fold enrichment (6-mer frequency, TF over GST control).
For CTCGAA, the binding signal was 1.26 fold enrichment (6-mer frequency, TF over GST control).
TTCGAG was tested, and the binding signal was 1.31 fold enrichment (6-mer frequency, TF over GST control).
